Our source for the growth values is PubChem BioAssay (NCI).

About 83,000 compounds went through this panel and 20% of them were active in at least one assay; those are over-represented in the sample as a whole.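 Method: cells in 96-well plates; compound added at one concentration; 48 h incubation; percent growth measured; values under 10 scored active.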 A number with no mark means an inactive call. Activity calls are given as the source filed them.

Among the test systems are DU-145 prostate; K-562 leukemia; MALME-3M melanoma; MDA-MB-231 breast; RXF 393 renal; SF-268 CNS; SF-295 CNS; SF-539 CNS; UACC-257 melanoma; M14 melanoma.
Holding throughout (experiment): NCI-60 one-dose screen, 48 h (100 = growth as untreated, 0 = no growth, -100 = all killed)
Conditions in all cases: 10 µM unless noted

With `N#CC1C(C#N)C(C(=O)c2ccc(Br)cc2)N2c3ccccc3C=CC12` (stereo not given), the growth in the experiment on DU-145 prostate is 91.9%; with K-562 leukemia, 24.4%; in the experiment with MALME-3M melanoma, 67.3%; in the experiment on MDA-MB-231 breast it was 57.6%; with RXF 393 renal it was 74.5%; in the experiment on SF-268 CNS it was 78.5%. Also, the growth in the experiment on SF-295 CNS was 89.1%; in the experiment on SF-539 CNS, 89.3%; in the experiment with UACC-257 melanoma, 98.9%; with M14 melanoma, 75.3%.
For `CCCOc1ccc(/C=N/Nc2cc(C)nc3ccc(Cl)cc23)cc1`, the growth in the experiment on DU-145 prostate is 24.2%; in the experiment with K-562 leukemia, -37% (active); in the experiment on MALME-3M melanoma, -59% (active); in the experiment with MDA-MB-231 breast it was 60.1%; in the experiment on RXF 393 renal it was -18.9% (active); in the experiment on SF-268 CNS it was 83.8%. The growth with SF-295 CNS is -74.3% (active); in the experiment with SF-539 CNS, -62.6% (active); in the experiment on UACC-257 melanoma, 89.8%; in the experiment with M14 melanoma it was -29.8% (active).
In the case of `C=C1C(=O)O[C@H]2[C@H]1CC/C(CNC(=O)C(C)c1ccc(CC(C)C)cc1)=C\CC[C@@]1(C)O[C@@H]21` (stereo not given in full), the growth in the experiment with DU-145 prostate was 16.4%; in the experiment with K-562 leukemia, -13.8% (active); in the experiment on MALME-3M melanoma, -60.7% (active); in the experiment with MDA-MB-231 breast, -1.8% (active); with RXF 393 renal it was -64.4% (active); with SF-268 CNS, 43.9%. Also, the growth is 75.9% with SF-295 CNS, -74.8% (active) with SF-539 CNS, -11.4% (active) with UACC-257 melanoma and -74.3% (active) with M14 melanoma.
`COc1cc2nc(-c3ccc(C(F)(F)F)cc3)cc(OCCCN3CCOCC3)c2cc1OC`: the growth was 41.5% in the experiment on DU-145 prostate; 11.5% with K-562 leukemia; 45.2% in the experiment on MALME-3M melanoma; 22.1% in the experiment with MDA-MB-231 breast; 14.5% in the experiment with RXF 393 renal; 56.1% in the experiment with SF-268 CNS. In addition, the growth was -50.1% (active) in the experiment with SF-295 CNS, 46% in the experiment with SF-539 CNS, -16.2% (active) in the experiment with UACC-257 melanoma and -56% (active) with M14 melanoma.
`COc1cc2nc(-c3ccc(Cl)cc3)cc(OCCCN3CCC(O)CC3)c2cc1OC`: the growth is 38.5% in the experiment on DU-145 prostate; 13.9% with K-562 leukemia; 64% in the experiment with MALME-3M melanoma; 26.1% in the experiment on MDA-MB-231 breast; 46.3% with RXF 393 renal; 54.8% in the experiment with SF-268 CNS. Also, the growth with SF-295 CNS is -10.5% (active); in the experiment on SF-539 CNS it was 54.3%; in the experiment on UACC-257 melanoma, 8.39% (active); in the experiment with M14 melanoma it was -48% (active).
Turning to `COc1cccc(/C=N/NC(=O)c2cnn3c2NC(c2ccccc2)C3)c1Oc1ccccc1` (stereo not given), the growth was 89.8% in the experiment with DU-145 prostate; 36% in the experiment with K-562 leukemia; 75.3% with MALME-3M melanoma; 90.7% in the experiment on MDA-MB-231 breast; 82.1% with RXF 393 renal; 88.3% with SF-268 CNS. In addition, the growth with SF-295 CNS was 63.3%; in the experiment on SF-539 CNS, 84%; in the experiment with UACC-257 melanoma, 86.3%; in the experiment on M14 melanoma, 50.2%.
`COc1cccc(-c2nc3occn3c2-c2ccnc(NCCNS(=O)(=O)c3cccc4ccccc34)n2)c1`: the growth with DU-145 prostate is 107%; in the experiment with K-562 leukemia it was 95.1%; in the experiment with MALME-3M melanoma, 111%; in the experiment with MDA-MB-231 breast, 112%; in the experiment with RXF 393 renal, 102%; with SF-268 CNS, 96.8%. The growth in the experiment with SF-295 CNS was 106%; in the experiment on SF-539 CNS, 109%; in the experiment on UACC-257 melanoma it was 104%; in the experiment on M14 melanoma it was 117%.
Turning to `CCNC(=O)Oc1ccc(/C(=C(\C)c2ccccc2)c2ccc(OCCCN(C)C)cc2)cc1`, the growth in the experiment on DU-145 prostate is 92.5%; in the experiment with K-562 leukemia, 14.4%; in the experiment with MALME-3M melanoma it was 40.9%; with MDA-MB-231 breast it was 76.6%; with RXF 393 renal, 76.1%; in the experiment with SF-268 CNS, 72.1%. Further, the growth was 52.4% in the experiment on SF-295 CNS, 65.8% in the experiment with SF-539 CNS, 3.23% (active) with UACC-257 melanoma and 19.7% with M14 melanoma.
For `COc1cccc(-c2ccc3c(c2)NC(=O)/C3=C\c2ccc[nH]2)c1`, the growth in the experiment with DU-145 prostate is 65.7%; in the experiment on K-562 leukemia, 12.4%; in the experiment on MALME-3M melanoma, 51.9%; in the experiment with MDA-MB-231 breast, 53.4%; with RXF 393 renal, 32.2%; in the experiment on SF-268 CNS, 80.8%. The growth is 61.8% with SF-295 CNS, 45.4% in the experiment on SF-539 CNS, 77% in the experiment with UACC-257 melanoma and 39.2% in the experiment on M14 melanoma.
Consider `CC(=O)CCC(=O)OCc1cc(=O)c(O)co1`, for which the growth was 102% in the experiment with DU-145 prostate; 102% in the experiment with K-562 leukemia; 95.5% in the experiment on MALME-3M melanoma; 110% in the experiment with MDA-MB-231 breast; 113% with RXF 393 renal; 97.7% with SF-268 CNS. The growth is 103% with SF-295 CNS, 110% with SF-539 CNS, 99.7% with UACC-257 melanoma and 99.4% in the experiment with M14 melanoma.
As for `CC(=O)Nc1cccc(-c2ccc3c(c2)NC(=O)/C3=C\c2ccc[nH]2)c1`, the growth was 57.4% with DU-145 prostate; 12.3% in the experiment with K-562 leukemia; 71.7% in the experiment on MALME-3M melanoma; 34.9% in the experiment with MDA-MB-231 breast; 54.3% in the experiment on RXF 393 renal; 67.5% in the experiment with SF-268 CNS. Moreover, the growth with SF-295 CNS was 32.6%; in the experiment with SF-539 CNS, 28.1%; with UACC-257 melanoma, 73.2%; with M14 melanoma it was 39.1%.
Consider `CC(=O)Nc1ccc(-c2ccc3c(c2)NC(=O)/C3=C\c2ccc[nH]2)cc1`, for which the growth is 72% in the experiment on DU-145 prostate; 96.1% in the experiment on K-562 leukemia; 109% in the experiment with MALME-3M melanoma; 80.7% in the experiment on MDA-MB-231 breast; 104% in the experiment on RXF 393 renal; 92.1% in the experiment on SF-268 CNS. The growth in the experiment with SF-295 CNS is 87.2%; in the experiment with SF-539 CNS, 81.4%; with UACC-257 melanoma, 119%; in the experiment on M14 melanoma, 105%.
On to `NC1[C@H](c2c[nH]c3ccccc23)c2c([nH]c3ccccc23)[C@H]1c1c[nH]c2ccccc12` (stereo not given in full), for which the growth in the experiment with DU-145 prostate is 95.3%; in the experiment with K-562 leukemia, 90.8%; with MALME-3M melanoma, 88.9%; in the experiment with MDA-MB-231 breast, 75.7%; in the experiment on RXF 393 renal, 104%; in the experiment with SF-268 CNS, 84.4%. Besides, the growth in the experiment on SF-295 CNS was 92.9%; with SF-539 CNS, 100%; in the experiment with UACC-257 melanoma, 111%; in the experiment on M14 melanoma, 92.3%.
